# Data published in PubChem BioAssay (NCI).
# About 79,000 compounds went through this panel and 15% of them were active in at least one assay; those are over-represented in the sample as a whole. Unmarked numbers belong to inactive results. The source made the active and inactive calls. Cut-off read from the data, not from the text of the source: active = growth inhibition above about 70%; inactive = the rest.
# Assays:
# [1] = NCI Yeast Anticancer Drug Screen. Data for the rad50 strain (AID 155);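 note: 0% = growth of vehicle-only cultures of the same strain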; conditions: S. cerevisiae rad50 strain growth inhibition; at 50.0 µM; active compounds read high
# Procedure, shortened: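 Growth of the mutant yeast was measured after compound exposure and referenced to vehicle-treated cultures.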
# [2] = NCI Yeast Anticancer Drug Screen. Data for the mec2-1 strain (AID 157); conditions: S. cerevisiae mec2-1 strain, at 50.0 µM, active compounds read high
# Procedure, shortened: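 Strain: mec2-1 (DNA repair/cell cycle alteration). Compound exposure, then growth measured; inhibition expressed relative to vehicle.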
# [3] = NCI Yeast Anticancer Drug Screen. Data for the sgs1 mgt1 strain (AID 161);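 note: 0% = growth of cultures given vehicle only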; conditions: S. cerevisiae sgs1 mgt1 strain, at 50.0 µM, active compounds read high
# Procedure, shortened: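 Test agents were incubated with a DNA-repair-mutant yeast strain. Growth was then read and compared against vehicle-treated controls.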
# [4] = NCI Yeast Anticancer Drug Screen. Data for the cln2 rad14 strain (AID 165);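 note: 0% = growth equal to vehicle treated cultures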; conditions: S. cerevisiae cln2 rad14 strain, at 50.0 µM, active compounds read high
# Procedure, shortened: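 Compounds are applied to the cln2 rad14 yeast strain, and growth is then compared with that of vehicle-treated cultures to give inhibition.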
# [5] = NCI Yeast Anticancer Drug Screen. Data for the bub3 strain (AID 167); conditions: S. cerevisiae bub3 mutant strain, at 50.0 µM, active compounds read high
# Procedure, shortened: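 Whole-cell yeast assay. The mutant strain was incubated with compounds, and growth inhibition was determined by comparison with vehicle-treated cells.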
# [6] = NCI Yeast Anticancer Drug Screen. Data for the mlh1 rad18 strain (AID 175); conditions: S. cerevisiae mlh1 rad18 strain growth inhibition; at 50.0 µM; active compounds read high
# Procedure, shortened: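 Read-out is yeast growth inhibition, calculated against vehicle-only controls. The compound was applied to a strain engineered with DNA damage repair alterations.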
Compound,growth inhibition [1],growth inhibition [2],growth inhibition [3],growth inhibition [4],growth inhibition [5],growth inhibition [6]
N#CC(/C(=N\NC(=O)c1ccncc1)C(=O)Nc1ccc([N+](=O)[O-])cc1[N+](=O)[O-])c1nc(-c2ccc(Br)cc2)cs1 (stereo not drawn),0.25%,-3.75%,-15.1%,7.6%,12.9%,-7.85%
COc1cc(C=O)c(-c2cc(OC)c(OC)cc2C=O)cc1OC,5.9%,-6.65%,-8.8%,0.2%,-12.4%,-2.15%
CN(C)S(=O)(=O)Cc1ccccc1,7.95%,-6.65%,-6.65%,-73.5%,6.75%,-7.1%
O=C1NC(=NC2CCCCC2)C2(CCN(CCCC3(c4ccc(F)cc4)OCCO3)CC2)N1c1ccccc1,-18.8%,-17.2%,-6.3%,5%,-5%,-1.45%
O=C(O)C1CCCCC1C(=O)Nc1ccc(Cl)c(Cl)c1 (stereo not drawn),5.75%,20.1%,-5.65%,-4.15%,13.6%,-48.1%
CCCCOc1ccc(Nc2c(C(=O)O)cnc3cc4c(cc23)OCO4)cc1,-11.1%,3.25%,-13.7%,5.4%,-4.85%,18.4%
CC(=O)NC(CCCCN)C(=O)NCc1ccccc1 (stereo not drawn),-1.95%,-12%,-12.1%,11.1%,-19%,-20.4%
CC[N+](C)(CCO)C(Cc1ccccc1)c1ccccc1 (stereo not drawn),8.5%,-3.5%,-0.1%,-16.1%,19.5%,-1.7%
COc1ccc(NC(=O)COc2cc(Cl)c(Cl)cc2Cl)cc1,-3.7%,6.8%,2.05%,11.9%,3.9%,-17.9%
O=C(NNC(=O)c1ccccc1F)c1ccc2ccccc2c1,-15.3%,-13.3%,-8.75%,-2.5%,-2.1%,-6.55%
CC(SC(C)c1ccccc1)c1ccccc1 (stereo not drawn),-5.8%,-16.6%,-8.65%,-11.9%,-8.1%,3.65%
CCCCCC1CCN(C(=O)c2ccc(N)cc2)CC1,90% (active),52.8%,44.8%,49%,94.4% (active),42.7%
O=C1N(CCN2CCC3(CC2)OCCO3)CCN1c1cc(Cl)cc(Cl)c1,56.9%,25.4%,51%,34.3%,24.6%,37.8%
CC(=O)NC1=NC(=O)/C(=C/c2ccc(/C=C3/C(=O)N=C(NC(C)=O)N3C)cc2)N1C,-20.6%,11%,14.4%,35.6%,-9.05%,-27.2%
CC(=O)N1CN=C2Sc3ccccc3N2C1,4.05%,0.2%,8.45%,-16%,13.2%,18.5%
Cn1cnc2ncnc(Nc3ccc(Cl)cc3)c21,5.25%,-16%,4%,-24.2%,10%,-6.1%
CC(=O)Oc1ccc([N+](=O)[O-])cc1,16.9%,12.7%,27.4%,-17.7%,-1%,34%
CC1=C(C(=O)O)C(C)CC(=O)N1 (stereo not drawn),5.15%,-3.4%,-8.25%,-12.4%,1.2%,7.9%
CCOC(CCCl)c1ccc(C)cc1 (stereo not drawn),-25.2%,-42.2%,-20.4%,20.1%,-33.6%,-20.5%

Compound,growth inhibition [1],growth inhibition [2],growth inhibition [3],growth inhibition [4],growth inhibition [5],growth inhibition [6]
Cc1cccc(NC(=O)NC2CCC(CC3CCCCC3)CC2)c1 (stereo not drawn),16.7%,5.8%,7.2%,-9.6%,-1.55%,7.65%
CCOC(=O)C(C)F (stereo not drawn),6.1%,-26.1%,1.55%,-1.15%,-8.45%,3.75%
O=C(O)C(=Cc1ccnc2ccccc12)C(=O)O,7.75%,-13.7%,-35.8%,15.7%,-52.2%,3.5%
CCC(C)(O)C(=O)O (stereo not drawn),9.8%,-9.4%,-32.4%,-4.75%,-13.3%,-15.2%
Cc1c(C(=O)Nc2ccc(Cl)cc2)nc(N)nc1-c1cccc(Cl)c1,-18.9%,-8.85%,2.3%,1.1%,-3.6%,-8.7%
Nc1cccc(C(CC(=O)O)CC(=O)O)c1,14.8%,10.9%,13%,16.7%,-1.5%,15.8%
COC1OC(CO)C(O)C(O)C1Br (stereo not drawn),19.8%,13.9%,13%,31.7%,23.8%,21.2%
Cc1c(C)n(COCCO)c2ncnc(N)c12,-14.2%,-37.1%,-23.6%,13.8%,-12.6%,-39%
Cc1cc(NS(=O)(=O)c2ccc(NC(=O)c3ccc(Cl)c4c(Nc5ccc(S(=O)(=O)N=C(N)N)cc5)c5ccccc5nc34)cc2)no1,29.9%,42.1%,31.6%,34.5%,26.4%,53.5%
COC(=O)C1=C(C)NC(C)=C(C(=O)OC)C1c1ccc(NC(C)=O)cc1,4.7%,-3.7%,13.3%,-6.25%,5.25%,10.9%
COc1ccc(N2C(=O)CCC2=S)cc1,-5.35%,8.55%,6.8%,-4.5%,-7.9%,15.5%
O=C1OC(=O)c2c1ccc1ccccc21,-6%,-21.6%,6.8%,-8.35%,0.95%,14.8%
CC1(C)N=C(N)NC(Nc2ccc(Cl)cc2)=N1,9.6%,9.05%,10.8%,-20.8%,14.6%,33.6%
CC(C)(C)OC(=O)C(N)Cc1ccccc1 (stereo not drawn),-5.8%,-6.6%,20.9%,0.35%,3.35%,-22.6%
C[n+]1ccc(/C=C/c2ccc(O)c3ncccc23)c2cccc(O)c21,38.5%,41.8%,37.9%,7.75%,5.4%,44.9%
COC(=O)C(CNc1ccc(S(N)(=O)=O)cc1)=[N+]=[N-],7.4%,13.3%,0.95%,-12.8%,6.25%,11.2%
O=c1oc2c(Cl)cc(Cl)cc2cc1-c1nc2ccccc2[nH]1,29.1%,38.2%,15.6%,9.65%,14.1%,12.6%
CCS(=O)(=O)/C=C(\C(=O)c1ccccc1)c1ccccc1,83.1% (active),93.5% (active),94% (active),47.2%,89.8% (active),93.3% (active)
O=C(c1cccc(C(F)(F)F)c1)c1ccccc1Cc1ccccc1,3.85%,13.9%,12.2%,-28.1%,14.2%,42%
